The nature of test [1]: Cell Viability - N2a (AID 540).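 Note: plate controls were DMSO alone for no effect and tamoxifen control for full effect; nearly all actives have a fitted effect of over 45% in size.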 The following applies: N2a mouse neuroblastoma cell viability; activity change, negative = cytotoxicity: at 92.2 µM (top of the series). An outline of the steps:
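CellTiter-Glo ATP luminescence, read 20 min after reagent at room temperature, reported viability following 40 h compound treatment at 37 °C. N2a mouse neuroblastoma cells seeded 1500/well; Hill equation gave AC50.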

A short description of test [2]: Cellular Toxicity (caspase-3) Jurkat (AID 655).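 Note: cells exposed to compound for 16 h at 37 °C before reading.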 The settings on record: Jurkat caspase-3 activation, luminescence; caspase-3 activation: at 92.2 µM (top of the series), DMSO = 0%, tamoxifen = 100%. An outline of the steps:
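Caspase 3/7 activation is scored as increased luminescence in Jurkat cells cultured with compound for 16 hours in complete medium. AC50 values come from Hill fits of qHTS concentration-response data normalized to DMSO and 100 uM tamoxifen controls.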

Test [3] can be described thus: Cellular Toxicity (caspase-3) BJ (AID 658).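 Note: 0% = DMSO basal and 100% = 10 µM staurosporine.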 The gist of the method: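 Plated BJ cells (1000/well) rested 5 hr, received compound for 16 hr at 37 °C, then Caspase-Glo 3/7 reagent for 1 hr at room temperature before luminescence reading.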
A short description of test [4]: MultiTox-Fluor Cytotoxicity Assay - LYMP1-002 - Live Cells (AID 955). Note: % is set by controls: 0 for no effect and ±100 for the full control effect. The gist of the method: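 After 16 h compound exposure at 37 C, live LYMP1-002 lymphoblastoid cells (2500/well) were quantified by cleavage of cell-permeant GF-AFC substrate, read at 405/510 nm after 60 min. Concentration-response fitted with Hill equation for AC50.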
A short description of test [5]: Cell Viability - LYMP2-004 (AID 966).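 Note: plate controls were DMSO only for no effect and tetraoctylammonium bromide control for full effect; nearly all actives have a fitted effect of over 65% in size.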 The gist of the method: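 AC50 values come from Hill modelling of concentration-dependent loss of intracellular ATP, measured by CellTiter-Glo luminescence. Human LYMP2-004 lymphoblastoid cells (2500/well) were exposed to compound for 24 h at 37 C.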
Test [6] can be described thus: Cell Viability - LYMP2-011 (AID 969).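 Note: 0% = DMSO only and full inhibition = 92 µM tetraoctylammonium bromide; nearly all actives have a fitted effect of over 60% in size.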 An outline of the steps: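 Cytotoxicity qHTS with ATP content as read-out: lymphoblastoid cells (2500/well) exposed to compound for 24 h at 37 C, then luciferase luminescence measured. Concentration-response data fitted with the standard Hill equation to give AC50.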
A short description of test [7]: Cell Viability - LYMP2-023 (AID 975).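 Note: cellular ATP measured by luciferase luminescence as viability proxy; plate controls were DMSO only for no effect and 92 µM tetraoctylammonium bromide control for full effect; nearly all actives have a fitted effect of over 55% in size.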 The gist of the method: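 Intracellular ATP, read by CellTiter-Glo luminescence, reports viability after 24 hr compound exposure at 37 C. 2500 lymphoblastoid cells/well (LYMP2-023) seeded 5 hr beforehand; Hill fits give AC50; positive control tetraoctylammonium bromide.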
A short description of test [8]: Cell Viability - LYMP2-025 (AID 976).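 Note: plate controls were DMSO only for no effect and tetraoctylammonium bromide control for full effect.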 An outline of the steps:
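Cytotoxicity read as loss of intracellular ATP (luciferase luminescence) after 24 h compound treatment at 37 C. Uses LYMP2-025 lymphoblastoid cells in 1536-well format; Hill-equation modelling gives AC50; tetraoctylammonium bromide as positive control.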

Test [9] is described as follows: Cell Viability - LYMP2-002 (AID 977).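 Note: plate controls were DMSO only for no effect and 92 µM tetraoctylammonium bromide for full effect.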 An outline of the steps: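 In this qHTS viability screen, 2500 human lymphoblastoid cells per well receive compound for 24 hr at 37 C, and luciferase-based ATP luminescence gives the viability signal. Tetraoctylammonium bromide serves as positive control.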
Test [10] is described as follows: Cell Viability - LYMP2-012 (AID 982).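 For activity change, negative = cytotoxicity: 0% = DMSO only and full loss = 92 µM tetraoctylammonium bromide.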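 Note: cellular ATP by luciferase luminescence where a drop means cytotoxicity; cells exposed to compound for one day before reading; nearly all actives have a fitted effect of over 55% in size.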 Note: potency is the fitted concentration of half-maximal effect.
Test [11] in a line: Cell Viability - LYMP2-014 (AID 983).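 Note: plate controls were DMSO only for no effect and 92 µM tetraoctylammonium bromide for full effect; nearly all actives have a fitted effect of over 50% in size.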 An outline of the steps:
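Intracellular ATP loss, read by luciferase luminescence, measures acute cytotoxicity after 24 h compound exposure of lymphoblastoid LYMP2-014 cells (2500/well, 37 C). Concentration-response data fitted to the Hill equation for AC50.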

Test [12] in a line: Cell Viability - LYMP2-020 (AID 986).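 Note: plate controls were DMSO only for no effect and tetraoctylammonium bromide at 92 µM for full effect; nearly all actives have a fitted effect of over 55% in size.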 An outline of the steps: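 Cytotoxicity in qHTS format: luminescent ATP readout from CellTiter-Glo after 24 h compound exposure at 37 C in complete medium. LYMP2-020 lymphoblastoid cells were seeded at 2500/well; concentration-response data fitted to the Hill equation for AC50.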
A short description of test [13]: Cell Viability - LYMP2-022 (AID 987).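 Note: 0% = DMSO alone and full effect = tetraoctylammonium bromide at 92 µM; nearly all actives have a fitted effect of over 55% in size.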 The gist of the method: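 Cytotoxicity read as decreased cellular ATP (CellTiter-Glo luminescence, 30 min room temperature) after 24 hours compound exposure of 2500 lymphoblastoid LYMP2-022 cells/well at 37 C. Concentration-response data fitted with standard Hill equation for AC50.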
The target of test [14] is Vitamin D3 receptor (Homo sapiens) (UniProt P11473). The experiment in a line: qHTS assay for small molecule agonists of vitamin D receptor signaling (AID 588543; calls by dose curve;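 note: 0% = DMSO basal and 100% = reference agonist control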). The gist of the method:
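qHTS in agonist mode: compound titrations stimulate a VDR-driven β-lactamase reporter in HEK293T cells over 16 h at 37 °C. Response normalized to 50 nM 1α,25-dihydroxyvitamin D3 = 100%, DMSO = 0%; Hill fitting gives EC50 and maximal response.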
In general terms: qHTS replaces the single test concentration by a dilution series.

For test [15], the target named is Retinoic acid receptor RXR-alpha (Homo sapiens) (UniProt P19793). As to the kind of experiment: qHTS assay for small molecule antagonists of retinoid X receptor alpha signaling (AID 588546; active = well fitted inhibition curve with a large enough effect in the signal ratio, with a control signal flat, not every such curve was filed as active; the % refers to the signal ratio; note: % is set by controls: 0 for no effect and ±100 for the full control effect). The settings on record: HEK293T RXRa-UAS-bla, beta-lactamase ratio, antagonist mode. An outline of the steps: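 Beta-lactamase reporter inhibition, read as CCF4 fluorescence ratio (ex 405, em 460/530 nm) after 2 h at RT. HEK293T UAS-bla cells, 2500/well, were stimulated with 9-cis-RA at 500 or 100 nM final alongside test compound for 18 h at 37 C.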

Test [16] addresses Voltage-gated inwardly rectifying potassium channel KCNH2 (Homo sapiens) (UniProt Q12809). The experiment in a line: qHTS Assay for Small Molecule Inhibitors of the Human hERG Channel Activity (AID 588834).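 Note: U2OS cells transduced with hERG by BacMam; top concentration of the series differs between compounds; % is set by controls: 0 for no effect and ±100 for the full control effect; lower thallium flux fluorescence means stronger hERG block; nearly all actives have a fitted effect of over 50% in size.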 An outline of the steps:
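Cells were infected with hERG-BacMam virus for 4 hrs at room temperature, grown overnight, then seeded at 2000/well. After dye loading and roughly 10 min compound treatment, thallium influx was triggered and fluorescence recorded.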

Test [17] is described as follows: qHTS assay for cell viability of HEK293 cells (AID 743288). Note: % is set by controls: 0 for no effect and ±100 for the full control effect; nearly all actives have a fitted effect of over 50% in size. The settings on record: ATP luminescence (CellTiter-Glo), 18 h, stronger effect = lower value. The gist of the method:
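Quantitative high-throughput screen: compounds were pinned onto parental HEK293 cells (2,000 per well) after a minimum 5 h settling at 37 C, incubated 18 h at 37 C, and intracellular ATP measured by luciferase luminescence.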

Test [18] in a line: Cell Viability - LYMP2-016 (AID 984). For activity change, negative = cytotoxicity: % is set by controls: 0 for no effect and ±100 for the full control effect. Note: nearly all actives have a fitted effect of over 55% in size. Note: potency is the fitted concentration of half-maximal effect. The gist of the method:
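Acute toxicity in a Coriell human lymphoblastoid line is scored as loss of intracellular ATP over 24 h of treatment in complete medium. CellTiter-Glo signal is fitted across concentrations with the Hill equation to give AC50.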

Test [19] is described as follows: qHTS assay for small molecule activators of the p53 signaling pathway (AID 651743; active = well fitted activation curve with a large enough effect in the signal ratio, not every such curve was filed as active; the % refers to the signal ratio; note: % of control where 0% means no effect). The settings on record: HCT-116 p53RE-bla, beta-lactamase FRET ratio, 16 h; activation: stronger effect = higher value. The gist of the method: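 Agonist-mode quantitative HTS in HCT-116 cells carrying a p53-response-element beta-lactamase reporter; 16 h compound treatment at 37 C, then FRET substrate loading for 2 h at room temperature and fluorescence read.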

SMILES strings stand for the structures. Where “and” joins values, the source holds several entries; their conditions need not be identical. Equal entries are not always repeated. Unmarked numbers belong to inactive results. Records with an inconclusive call do not appear. Calls of active or inactive are those of the source. Unless noted, calls come from the whole dose curve; as a rule, active = well fitted curve in the direction sought with a large enough effect; inconclusive = small, poorly fitted or top-dose-only effect, or another doubt; inactive = no such curve, though single readings can be large; an effect the other way counts as inactive or inconclusive.

Sequence of Voltage-gated inwardly rectifying potassium channel KCNH2 (Homo sapiens) (Q12809 whole entry, looked up): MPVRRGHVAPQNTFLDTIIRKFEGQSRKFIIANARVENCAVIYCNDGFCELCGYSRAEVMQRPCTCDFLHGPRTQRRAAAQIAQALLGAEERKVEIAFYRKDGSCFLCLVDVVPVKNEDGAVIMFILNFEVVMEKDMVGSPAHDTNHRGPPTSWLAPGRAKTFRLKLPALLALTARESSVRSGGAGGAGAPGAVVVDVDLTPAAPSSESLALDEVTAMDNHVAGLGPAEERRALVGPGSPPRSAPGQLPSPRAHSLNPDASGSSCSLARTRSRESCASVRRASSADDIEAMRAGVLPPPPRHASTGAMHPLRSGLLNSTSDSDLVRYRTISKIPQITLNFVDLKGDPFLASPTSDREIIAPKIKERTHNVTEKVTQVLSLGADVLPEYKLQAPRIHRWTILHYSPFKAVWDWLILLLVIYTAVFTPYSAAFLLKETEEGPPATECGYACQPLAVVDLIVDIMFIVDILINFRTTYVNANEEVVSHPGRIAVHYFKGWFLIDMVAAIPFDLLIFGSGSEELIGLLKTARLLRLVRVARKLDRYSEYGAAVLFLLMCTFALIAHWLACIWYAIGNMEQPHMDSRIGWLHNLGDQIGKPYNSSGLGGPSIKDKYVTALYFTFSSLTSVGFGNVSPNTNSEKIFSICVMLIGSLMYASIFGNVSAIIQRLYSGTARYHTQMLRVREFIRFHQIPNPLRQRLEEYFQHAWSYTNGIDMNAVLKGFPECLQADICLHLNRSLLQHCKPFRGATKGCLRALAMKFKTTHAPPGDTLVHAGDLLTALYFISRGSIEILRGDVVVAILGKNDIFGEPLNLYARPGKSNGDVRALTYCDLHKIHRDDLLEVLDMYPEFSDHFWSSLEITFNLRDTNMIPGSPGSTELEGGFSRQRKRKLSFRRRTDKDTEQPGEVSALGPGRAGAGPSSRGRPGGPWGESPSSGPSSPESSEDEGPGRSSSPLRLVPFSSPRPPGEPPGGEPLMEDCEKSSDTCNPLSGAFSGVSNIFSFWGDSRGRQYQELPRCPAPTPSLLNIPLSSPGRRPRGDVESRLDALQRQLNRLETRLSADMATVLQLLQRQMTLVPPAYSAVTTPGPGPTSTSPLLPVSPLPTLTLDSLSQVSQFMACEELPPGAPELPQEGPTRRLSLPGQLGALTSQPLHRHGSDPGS
Sequence of Retinoic acid receptor RXR-alpha (Homo sapiens) (P19793 whole entry, looked up): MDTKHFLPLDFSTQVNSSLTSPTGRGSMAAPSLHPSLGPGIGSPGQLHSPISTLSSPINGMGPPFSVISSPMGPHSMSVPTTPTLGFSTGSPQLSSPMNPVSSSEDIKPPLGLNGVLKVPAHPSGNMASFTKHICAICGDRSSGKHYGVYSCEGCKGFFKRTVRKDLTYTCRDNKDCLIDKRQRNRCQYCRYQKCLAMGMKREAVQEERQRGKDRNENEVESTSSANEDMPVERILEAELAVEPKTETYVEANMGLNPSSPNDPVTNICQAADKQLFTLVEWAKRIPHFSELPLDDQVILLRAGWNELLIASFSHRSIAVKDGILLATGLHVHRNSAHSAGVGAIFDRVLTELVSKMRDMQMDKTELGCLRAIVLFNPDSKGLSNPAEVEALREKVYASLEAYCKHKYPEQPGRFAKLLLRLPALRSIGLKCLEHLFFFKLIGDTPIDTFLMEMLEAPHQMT
Sequence of Vitamin D3 receptor (Homo sapiens) (P11473 whole entry, looked up): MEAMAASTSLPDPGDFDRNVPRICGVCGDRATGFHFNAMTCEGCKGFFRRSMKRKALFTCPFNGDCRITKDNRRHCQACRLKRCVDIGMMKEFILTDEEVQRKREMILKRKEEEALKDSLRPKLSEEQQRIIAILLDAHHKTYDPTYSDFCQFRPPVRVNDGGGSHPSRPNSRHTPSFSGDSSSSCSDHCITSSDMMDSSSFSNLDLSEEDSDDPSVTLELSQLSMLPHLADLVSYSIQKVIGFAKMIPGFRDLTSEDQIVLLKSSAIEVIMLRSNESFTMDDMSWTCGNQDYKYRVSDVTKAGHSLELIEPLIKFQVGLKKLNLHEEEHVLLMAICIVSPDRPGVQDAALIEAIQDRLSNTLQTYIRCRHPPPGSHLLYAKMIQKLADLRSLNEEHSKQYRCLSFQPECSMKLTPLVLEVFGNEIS

`O=Cc1ccc2c(c1)OCO2`: the Potency entry in [1], in [5], in test [6], in test [7], in test [8] and in test [9] was “inactive” each time. The Potency entry in [10], in test [11], in test [12], in test [13] and in test [16] was “inactive” in each case. Moreover, in test [2], the caspase-3 activation was -0.168%. In addition, the molecule was classed as inactive in test [3], in test [4] and in test [14]. For the same molecule, the max response in test [15] is -12.4%; in test [17] it was -0.123%.

Consider `CN(C)c1ccc(N)cc1`, for which, in test [1], the activity change, negative = cytotoxicity was -109% (active). Besides, the molecule was classed as inactive in test [3] and in [14]. The results for the Potency in [10] and in test [18] were 50.1 µM (active) and 79.4 µM (active), respectively. Further, the activation in test [19] was -3.55%.

Regarding `S=C1NCCN1`, the Potency result in test [1], in test [5], in test [6], in test [7], in [8] and in test [9] was “inactive” throughout. For the same molecule, the Potency entry in test [10], in test [11], in [18] and in [16] was “inactive” each time. For the same molecule, in test [2], the caspase-3 activation was 0.9%. Also, the molecule was called inactive in [3] and in [14]. Further, the max response in test [15] is -12.1% and 9.5%; in [17], 4.6% and 3.06%. In test [19], the activation is -4.05% and -5.02%.

On to `O=C(O)C(Cl)(Cl)Br`, for which the Potency entry in [1], in test [5], in test [7], in test [8], in test [9] and in test [10] was “inactive” throughout. For the same molecule, the Potency result in test [11], in test [18], in [12] and in [16] was “inactive” throughout. In test [2], the caspase-3 activation was 1.43%. Moreover, the outcome in [3], in test [4] and in test [14] was inactive. Besides, the activation in test [19] was -0.303%. The max response in test [17] was 5.15%.

On to `C=COC(C)=O`, for which the Potency result in test [1], in test [5], in test [6], in test [7], in test [8] and in test [9] was “inactive” in each case. Further, the Potency result in test [10], in test [11], in test [18], in [12], in test [13] and in test [16] was “inactive” each time. For the same molecule, the molecule was classed as inactive in test [3], in test [4] and in test [14]. The max response in test [15] is -3.99%; in [17] it was -3.61%.

Consider `Oc1ccc(Cl)c(Cl)c1`, for which the outcome in [3], in test [4] and in test [14] was inactive. In addition, the Potency entry in test [5], in test [6], in [7], in test [8], in test [9] and in test [10] was “inactive” in each case. In addition, the Potency entry in [11] and in test [12] was “inactive” throughout. For the same molecule, the activation in [19] was 2.18%. Besides, the max response in test [17] was 7.88%.

On to `Cl/C=C/CCl`, for which the Potency entry in test [1], in test [5], in [6], in test [7], in [9] and in test [10] was “inactive” each time. The Potency result in test [18], in test [12], in [13] and in [16] was “inactive” throughout. In addition, in test [2], the caspase-3 activation was 1.51%. The outcome in [3], in [4] and in test [14] was inactive. In test [19], the activation is -2.05%.

Regarding `CCCCCc1cc(O)cc(O)c1`, the Potency result in test [1], in test [5], in test [6], in test [8], in test [9] and in test [10] was “inactive” in each case. Also, the Potency entry in test [11], in test [18], in [12] and in [16] was “inactive” in each case. The caspase-3 activation in test [2] was 1.33%. For the same molecule, the outcome in [3], in [4] and in [14] was inactive. The max response in [15] is -16.8%; in test [17], -5.2%. The activation in test [19] was -2.37%.
